Results as given in the supplement of paper PMC12494721.
Structures can show the parent of a compound that is named as a salt.

tested on: Klebsiella aerogenes DSM 30053; assay: fold change of Putrescine concentration vs plate DMSO controls (fold change (ratio)); higher = more amine produced, active = hit call of the paper (significant change in both replicates, either direction); settings: 20 µM; incubation time: 27 h, anaerobic, 37 °C
In short: (§1)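 Amine values are fold changes relative to DMSO-only wells on the same plate. They derive from 27 h, 37 °C anaerobic mGAM cultures of four gut bacterial strains in 80 µL wells, dosed at 20 µM final, or 50 µM final for sweeteners. Extraction of the whole culture, LC–triple-quadrupole MS in dynamic MRM mode, external calibration curves and within-batch drift correction were used, with 2 biological replicates averaged.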

| Structure (SMILES) | fold change of Putrescine concentration |
| --- | --- |
| C[C@@H]1C[C@@H]([C@H](O)CC2CC(=O)NC(=O)C2)C(=O)[C@@H](C)C1 [Cycloheximide] | 1.03 (inactive) |
| CCNC1(c2cccs2)CCCCC1=O (configuration not stated) [Tiletamine hydrochloride] | 1.01 (inactive) |
| CCCC1COC(Cn2cncn2)(c2ccc(Cl)cc2Cl)O1 (configuration not stated) | 0.946 (inactive) |
| ClC1C(Cl)C(Cl)C(Cl)C(Cl)C1Cl (configuration not stated) | 1 (inactive) |
| CN1C[C@H](CNC(=O)OCc2ccccc2)C[C@@H]2c3cccc4c3c(cn4C)C[C@H]21 [Metergoline] | 0.996 (inactive) |
| O=[N+]([O-])O[C@@H]1CO[C@H]2[C@@H]1OC[C@@H]2O [Isosorbide mononitrate] | 1.05 (inactive) |
| C[N+]1(C)CCCCC1 | 1.01 (inactive) |
| N#Cc1nn(-c2c(Cl)cc(C(F)(F)F)cc2Cl)c(N)c1[S+]([O-])C(F)(F)F (configuration not stated) | 1.05 (inactive) |
| COCC(=O)N(c1c(C)cccc1C)[C@H](C)C(=O)OC | 0.996 (inactive) |
| Cc1cc(C(F)(C(F)(F)F)C(F)(F)F)ccc1NC(=O)c1cccc(I)c1C(=O)NC(C)(C)CS(C)(=O)=O | 1 (inactive) |
| CC1C=CC=CCCC=CC=CC=CC=CC(OC2OC(C)C(O)C(N)C2O)CC2OC(O)(CC(O)C(O)CCC(O)CC(O)CC(O)CC(=O)OC(C)C(C)C1O)CC(O)C2C(=O)O (configuration not stated) [Nystatine] | 1 (inactive) |
| CCOC(=O)CC(SP(=S)(OC)OC)C(=O)OCC (configuration not stated) | 0.994 (inactive) |
| Fc1ccc([C@]2(Cn3cncn3)O[C@H]2c2ccccc2Cl)cc1 (racemic) | 0.954 (inactive) |
| O=C(Nc1ccccc1-c1ccc(Cl)cc1)c1cccnc1Cl | 0.985 (inactive) |
| CCN(CC)c1nc(C)cc(OP(=S)(OC)OC)n1 | 0.969 (inactive) |
| O=C(O[C@H]1C[N+]2(CCCOc3ccccc3)CCC1CC2)C(O)(c1cccs1)c1cccs1 [Aclidinium bromide] | 1 (inactive) |
| CCC(C)(c1ccc(O)cc1)c1ccc(O)cc1 [Bisphenol B] | 0.994 (inactive) |
| CNC(=O)/C=C(\C)OP(=O)(OC)OC | 0.986 (inactive) |

| Structure (SMILES) | fold change of Putrescine concentration |
| --- | --- |
| CO/C=C(/C(=O)OC)c1ccccc1Oc1cc(Oc2ccccc2C#N)ncn1 | 0.994 (inactive) |
| C[C@@H]1CN([C@H]2CC[C@](C#N)(c3ccc(F)cc3)CC2)CC[C@]1(C(=O)O)c1ccccc1 [Levocabastine hydrochloride] | 1 (inactive) |
| O=C(O)c1nc(Cl)ccc1Cl | 0.98 (inactive) |
| CCn1cc(C(=O)O)c(=O)c2cc3c(cc21)OCO3 [Oxolinic acid] | 1.08 (inactive) |
| CC(C)(C)C(O)(CCc1ccc(Cl)cc1)Cn1cncn1 (configuration not stated) | 1.03 (inactive) |
| C[C@]12C=CC(=O)C=C1CC[C@@H]1[C@@H]2CC[C@@]2(C)[C@H]1CC[C@]2(C)O [Methandrostenolone] | 0.995 (inactive) |
| COP(=S)(OC)Oc1nc(Cl)c(Cl)cc1Cl | 1.02 (inactive) |
| O=C(O)C(F)(F)C(F)(F)C(F)(F)C(F)(F)C(F)(F)C(F)(F)F [PFHpA (Perfluoroheptanoic acid)] | 1.02 (inactive) |
| OCC(O)CCl (racemic) | 0.959 (inactive) |
| CC(=O)O[C@H]1CC[C@@]2(C)C(=CC[C@@H]3[C@@H]2CC[C@]2(C)C(=O)CC[C@@H]32)C1 [Dehydroisoandosterone 3-acetate] | 1.04 (inactive) |
| CC(C)N(C(=O)COc1nnc(C(F)(F)F)s1)c1ccc(F)cc1 | 1 (inactive) |
| CC(=O)OCC(=O)[C@H]1CC[C@H]2[C@@H]3CC[C@H]4C[C@H](O)CC[C@]4(C)[C@H]3C(=O)C[C@]12C [Alfadolone acetate] | 0.981 (inactive) |
| C[C@]12CC[C@@H]3c4ccc(OC(=O)N(CCCl)CCCl)cc4CC[C@H]3[C@@H]1CC[C@@H]2O [Estramustine] | 1.01 (inactive) |
| CCC(=O)Nc1ccc(Cl)c(Cl)c1 | 0.863 (inactive) |
| O=P1(N(CCCl)CCCl)NCCCO1 (configuration not stated) [Cyclophosphamide] | 1.01 (inactive) |
| Cc1cc(C(C#N)c2ccc(Cl)cc2)c(Cl)cc1NC(=O)c1cc(I)cc(I)c1O (configuration not stated) [Closantel] | 0.984 (inactive) |
| COP(=S)(OC)SCN1C(=O)c2ccccc2C1=O | 1.01 (inactive) |
| C#CCOc1ccc(CCNC(=O)C(OCC#C)c2ccc(Cl)cc2)cc1OC (configuration not stated) | 1.01 (inactive) |

tested on: Escherichia coli IAI1; assay: fold change of Cadaverine concentration vs plate DMSO controls (fold change (ratio)); higher = more amine produced, active = hit call of the paper (significant change in both replicates, either direction); settings: 20 µM; incubation time: 27 h, anaerobic, 37 °C
In short: as §1

| Structure (SMILES) | fold change of Cadaverine concentration |
| --- | --- |
| C[C@@H]1C[C@@H]([C@H](O)CC2CC(=O)NC(=O)C2)C(=O)[C@@H](C)C1 [Cycloheximide] | 1.01 (inactive) |
| CCNC1(c2cccs2)CCCCC1=O (configuration not stated) [Tiletamine hydrochloride] | 0.995 (inactive) |
| CCCC1COC(Cn2cncn2)(c2ccc(Cl)cc2Cl)O1 (configuration not stated) | 0.939 (inactive) |
| ClC1C(Cl)C(Cl)C(Cl)C(Cl)C1Cl (configuration not stated) | 1.02 (inactive) |
| CN1C[C@H](CNC(=O)OCc2ccccc2)C[C@@H]2c3cccc4c3c(cn4C)C[C@H]21 [Metergoline] | 1.08 (inactive) |
| O=[N+]([O-])O[C@@H]1CO[C@H]2[C@@H]1OC[C@@H]2O [Isosorbide mononitrate] | 0.975 (inactive) |
| C[N+]1(C)CCCCC1 | 0.995 (inactive) |
| N#Cc1nn(-c2c(Cl)cc(C(F)(F)F)cc2Cl)c(N)c1[S+]([O-])C(F)(F)F (configuration not stated) | 0.937 (inactive) |
| COCC(=O)N(c1c(C)cccc1C)[C@H](C)C(=O)OC | 0.99 (inactive) |
| Cc1cc(C(F)(C(F)(F)F)C(F)(F)F)ccc1NC(=O)c1cccc(I)c1C(=O)NC(C)(C)CS(C)(=O)=O | 1 (inactive) |
| CC1C=CC=CCCC=CC=CC=CC=CC(OC2OC(C)C(O)C(N)C2O)CC2OC(O)(CC(O)C(O)CCC(O)CC(O)CC(O)CC(=O)OC(C)C(C)C1O)CC(O)C2C(=O)O (configuration not stated) [Nystatine] | 1.05 (inactive) |
| CCOC(=O)CC(SP(=S)(OC)OC)C(=O)OCC (configuration not stated) | 0.997 (inactive) |
| Fc1ccc([C@]2(Cn3cncn3)O[C@H]2c2ccccc2Cl)cc1 (racemic) | 1.03 (inactive) |
| O=C(Nc1ccccc1-c1ccc(Cl)cc1)c1cccnc1Cl | 0.979 (inactive) |
| CCN(CC)c1nc(C)cc(OP(=S)(OC)OC)n1 | 0.901 (inactive) |
| O=C(O[C@H]1C[N+]2(CCCOc3ccccc3)CCC1CC2)C(O)(c1cccs1)c1cccs1 [Aclidinium bromide] | 0.982 (inactive) |
| CCC(C)(c1ccc(O)cc1)c1ccc(O)cc1 [Bisphenol B] | 1 (inactive) |
| CNC(=O)/C=C(\C)OP(=O)(OC)OC | 1.05 (inactive) |

| Structure (SMILES) | fold change of Cadaverine concentration |
| --- | --- |
| CO/C=C(/C(=O)OC)c1ccccc1Oc1cc(Oc2ccccc2C#N)ncn1 | 0.962 (inactive) |
| C[C@@H]1CN([C@H]2CC[C@](C#N)(c3ccc(F)cc3)CC2)CC[C@]1(C(=O)O)c1ccccc1 [Levocabastine hydrochloride] | 0.916 (inactive) |
| O=C(O)c1nc(Cl)ccc1Cl | 0.963 (inactive) |
| CCn1cc(C(=O)O)c(=O)c2cc3c(cc21)OCO3 [Oxolinic acid] | 0.227 (active) |
| CC(C)(C)C(O)(CCc1ccc(Cl)cc1)Cn1cncn1 (configuration not stated) | 1.01 (inactive) |
| C[C@]12C=CC(=O)C=C1CC[C@@H]1[C@@H]2CC[C@@]2(C)[C@H]1CC[C@]2(C)O [Methandrostenolone] | 1.01 (inactive) |
| COP(=S)(OC)Oc1nc(Cl)c(Cl)cc1Cl | 0.99 (inactive) |
| O=C(O)C(F)(F)C(F)(F)C(F)(F)C(F)(F)C(F)(F)C(F)(F)F [PFHpA (Perfluoroheptanoic acid)] | 1.04 (inactive) |
| OCC(O)CCl (racemic) | 0.891 (inactive) |
| CC(=O)O[C@H]1CC[C@@]2(C)C(=CC[C@@H]3[C@@H]2CC[C@]2(C)C(=O)CC[C@@H]32)C1 [Dehydroisoandosterone 3-acetate] | 1.01 (inactive) |
| CC(C)N(C(=O)COc1nnc(C(F)(F)F)s1)c1ccc(F)cc1 | 1.02 (inactive) |
| CC(=O)OCC(=O)[C@H]1CC[C@H]2[C@@H]3CC[C@H]4C[C@H](O)CC[C@]4(C)[C@H]3C(=O)C[C@]12C [Alfadolone acetate] | 1.03 (inactive) |
| C[C@]12CC[C@@H]3c4ccc(OC(=O)N(CCCl)CCCl)cc4CC[C@H]3[C@@H]1CC[C@@H]2O [Estramustine] | 1.05 (inactive) |
| CCC(=O)Nc1ccc(Cl)c(Cl)c1 | 0.929 (inactive) |
| O=P1(N(CCCl)CCCl)NCCCO1 (configuration not stated) [Cyclophosphamide] | 1.02 (inactive) |
| Cc1cc(C(C#N)c2ccc(Cl)cc2)c(Cl)cc1NC(=O)c1cc(I)cc(I)c1O (configuration not stated) [Closantel] | 1.32 (active) |
| COP(=S)(OC)SCN1C(=O)c2ccccc2C1=O | 0.997 (inactive) |
| C#CCOc1ccc(CCNC(=O)C(OCC#C)c2ccc(Cl)cc2)cc1OC (configuration not stated) | 0.933 (inactive) |
